# In PubChem BioAssay (NCI):
# This is part of a sample that, as a whole, favours compounds with a hit. Of some 79,000 tested, about 15% had one in any assay. Values without a mark were called inactive. Calls of active or inactive are those of the source. No stated cut-off is given here; in the data, active means growth inhibition above about 70%; inactive means the rest.
# Assays:
# [1] = NCI Yeast Anticancer Drug Screen. Data for the wt2 strain (AID 169); conditions: S. cerevisiae wt2 strain growth inhibition, stronger effect = higher value
# Summary of the method: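 Steps: yeast strain treated with compound; growth recorded; inhibition calculated relative to cultures given vehicle alone.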
# [2] = NCI Yeast Anticancer Drug Screen. Data for the mlh1 strain (AID 171);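 further: 0% = growth of vehicle-treated control cultures of the same strain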; conditions: S. cerevisiae mlh1 strain growth inhibition, stronger effect = higher value
# Summary of the method: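 Yeast screen: mutant strain plus compound, growth scored against vehicle control wells.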
# [3] = NCI Yeast Anticancer Drug Screen. Data for the sgs1 strain (AID 173);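 further: 0% = growth of vehicle-only control cultures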; conditions: S. cerevisiae sgs1 mutant, stronger effect = higher value
# Summary of the method: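 Inhibition of yeast growth served as the measure. The mutant strain was treated with each compound, and growth was normalised to cultures receiving vehicle alone.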
# [4] = NCI Yeast Anticancer Drug Screen. Data for the mlh1 rad18 strain (AID 175); conditions: S. cerevisiae mlh1 rad18 strain growth inhibition, stronger effect = higher value
# Summary of the method: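 Compound-treated yeast growth, normalised to vehicle controls. Strain bears defined DNA repair mutations.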
# [5] = NCI Yeast Anticancer Drug Screen. Data for the rad52 strain (AID 147);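 further: 0% = growth of vehicle-treated control cultures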; conditions: S. cerevisiae rad52 mutant growth inhibition, stronger effect = higher value
# Summary of the method: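 Genetically altered yeast (DNA damage repair defect) treated with compound; inhibition calculated relative to vehicle.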
# [6] = NCI Yeast Anticancer Drug Screen. Data for the wt1 strain (AID 149);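 further: 0% = growth of vehicle-treated wt1 cultures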; conditions: S. cerevisiae wt1 strain (SPY 50644) growth inhibition, stronger effect = higher value
# Summary of the method: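 Each compound is tested on wt1 yeast and the loss of growth versus vehicle gives the inhibition value.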
# [7] = NCI Yeast Anticancer Drug Screen. Data for the rad50EPP+ strain (AID 151);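 further: 0% = growth of vehicle-treated control cultures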; conditions: S. cerevisiae rad50 mutant strain, stronger effect = higher value
# Summary of the method: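 Strain rad50EPP+; compound exposure; % growth inhibition vs vehicle.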
# [8] = NCI Yeast Anticancer Drug Screen. Data for the mgt1 strain (AID 153); conditions: S. cerevisiae mgt1 mutant growth inhibition, stronger effect = higher value
# Summary of the method: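 Read-out: yeast growth inhibition vs vehicle control. Strain mgt1, drawn from a panel altered in DNA damage repair or cell cycle control.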
# [9] = NCI Yeast Anticancer Drug Screen. Data for the rad50 strain (AID 155);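 further: 0% = growth of vehicle-only cultures of the same strain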; conditions: S. cerevisiae rad50 strain growth inhibition, stronger effect = higher value
# Summary of the method: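 Vehicle-treated cultures provide the reference for the growth inhibition reported for compound-exposed, repair-deficient yeast.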
# [10] = NCI Yeast Anticancer Drug Screen. Data for the mec2-1 strain (AID 157); conditions: S. cerevisiae mec2-1 strain, stronger effect = higher value
# Summary of the method: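 Cells of the genetically defined mec2-1 yeast strain are incubated with test compound. Inhibition of growth is calculated against vehicle-treated controls.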
# [11] = NCI Yeast Anticancer Drug Screen. Data for the rad14 strain (AID 159);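 further: 0% = growth of vehicle-treated control cultures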; conditions: S. cerevisiae rad14 strain growth inhibition, stronger effect = higher value
# Summary of the method: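 Inhibition of growth is reported for a repair-deficient yeast mutant following compound treatment, calculated relative to cultures that received vehicle.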
# [12] = NCI Yeast Anticancer Drug Screen. Data for the sgs1 mgt1 strain (AID 161);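 further: 0% = growth of cultures given vehicle only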; conditions: S. cerevisiae sgs1 mgt1 strain, stronger effect = higher value
# Summary of the method: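 Test agents were incubated with a DNA-repair-mutant yeast strain. Growth was then read and compared against vehicle-treated controls.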
# [13] = NCI Yeast Anticancer Drug Screen. Data for the CLN2oe strain (AID 163);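 further: 0% = growth of vehicle-only control cultures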; conditions: S. cerevisiae CLN2oe strain, stronger effect = higher value
# Summary of the method: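 Strain altered in cell-cycle control, incubated with compound; growth compared to solvent-treated controls.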
# [14] = NCI Yeast Anticancer Drug Screen. Data for the cln2 rad14 strain (AID 165);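 further: 0% = growth equal to vehicle treated cultures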; conditions: S. cerevisiae cln2 rad14 strain, stronger effect = higher value
# Summary of the method: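 The screen exposed genetically defined yeast (cln2 rad14) to test compounds and scored growth inhibition relative to vehicle-treated controls.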
# [15] = NCI Yeast Anticancer Drug Screen. Data for the bub3 strain (AID 167); conditions: S. cerevisiae bub3 mutant strain, stronger effect = higher value
# Summary of the method: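 Mutant yeast screening strain plus compound; vehicle-treated cultures serve as the 0% inhibition reference.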
# [16] = at 5.0 µM (retest, dose inferred, filed as 0.5)
# [17] = at 50.0 µM (retest, dose inferred, filed as 5.0)
compound,measurement,setting,value
Nc1ccc(N=Nc2ccc(-c3ccc(O)cc3)cc2)c2ccc(S(=O)(=O)O)cc12,growth inhibition,[1]; at 1.2 µM,-1%
same,growth inhibition,[1]; at 3.7 µM,2%
same,growth inhibition,[1]; at 11.0 µM,5%
same,growth inhibition,[1]; at 33.0 µM,16%
same,growth inhibition,[1]; at 100.0 µM,21%
same,growth inhibition,[2]; at 1.2 µM,3%
same,growth inhibition,[2]; at 3.7 µM,3%
same,growth inhibition,[2]; at 11.0 µM,6%
same,growth inhibition,[2]; at 33.0 µM,-19%
same,growth inhibition,[2]; at 100.0 µM,18%
same,growth inhibition,[3]; at 1.2 µM,2%
same,growth inhibition,[3]; at 3.7 µM,8%
same,growth inhibition,[3]; at 11.0 µM,20%
same,growth inhibition,[3]; at 33.0 µM,37%
same,growth inhibition,[3]; at 100.0 µM,40%
same,growth inhibition,[4]; [16],5%
same,growth inhibition,[4]; [17],43%
same,growth inhibition,[4]; at 50.0 µM,55.1%
NC(=O)NC1C(c2ccccc2)=C1c1ccccc1,growth inhibition,[5]; at 1.2 µM,37%
same,growth inhibition,[5]; at 3.7 µM,58%
same,growth inhibition,[5]; at 11.0 µM,71% (active)
same,growth inhibition,[5]; at 33.0 µM,94% (active)
same,growth inhibition,[5]; at 100.0 µM,95% (active)
same,growth inhibition,[6]; at 1.2 µM,-2%
same,growth inhibition,[6]; at 3.7 µM,12%
same,growth inhibition,[6]; at 11.0 µM,26%
same,growth inhibition,[6]; at 33.0 µM,26%
same,growth inhibition,[6]; at 100.0 µM,27%
same,growth inhibition,[7]; at 1.2 µM,74% (active)
same,growth inhibition,[7]; at 3.7 µM,73% (active)
same,growth inhibition,[7]; at 11.0 µM,89% (active)
same,growth inhibition,[7]; at 33.0 µM,96% (active)
same,growth inhibition,[7]; at 100.0 µM,95% (active)
same,growth inhibition,[8]; at 1.2 µM,0%
same,growth inhibition,[8]; at 3.7 µM,-2%
same,growth inhibition,[8]; at 11.0 µM,0%
same,growth inhibition,[8]; at 33.0 µM,-3%
same,growth inhibition,[8]; at 100.0 µM,19%
same,growth inhibition,[9]; at 1.2 µM,61%
same,growth inhibition,[9]; at 3.7 µM,70% (active)
same,growth inhibition,[9]; [16],-19%
same,growth inhibition,[9]; at 11.0 µM,84% (active)
same,growth inhibition,[9]; at 33.0 µM,93% (active)
same,growth inhibition,[9]; [17],79% (active)
same,growth inhibition,[9]; at 50.0 µM,92% (active)
same,growth inhibition,[9]; at 100.0 µM,95% (active)
same,growth inhibition,[10]; at 1.2 µM,0%
same,growth inhibition,[10]; at 3.7 µM,-1%
same,growth inhibition,[10]; [16],-50%
same,growth inhibition,[10]; at 11.0 µM,6%
same,growth inhibition,[10]; at 33.0 µM,5%
same,growth inhibition,[10]; [17],-36%
same,growth inhibition,[10]; at 50.0 µM,13.2%
same,growth inhibition,[10]; at 100.0 µM,27%
same,growth inhibition,[11]; at 1.2 µM,51%
same,growth inhibition,[11]; at 3.7 µM,58%
same,growth inhibition,[11]; at 11.0 µM,73% (active)
same,growth inhibition,[11]; at 33.0 µM,97% (active)
same,growth inhibition,[11]; at 100.0 µM,97% (active)
same,growth inhibition,[12]; [16],-45%
same,growth inhibition,[12]; [17],-10%
same,growth inhibition,[12]; at 50.0 µM,17.4%
same,growth inhibition,[13]; at 1.2 µM,-3%
same,growth inhibition,[13]; at 3.7 µM,-3%
same,growth inhibition,[13]; at 11.0 µM,-3%
same,growth inhibition,[13]; at 33.0 µM,-5%
same,growth inhibition,[13]; at 100.0 µM,30%
same,growth inhibition,[14]; [16],-18%
same,growth inhibition,[14]; [17],62%
same,growth inhibition,[14]; at 50.0 µM,38%
same,growth inhibition,[15]; at 1.2 µM,-1%
same,growth inhibition,[15]; at 3.7 µM,-6%
same,growth inhibition,[15]; [16],-73%
same,growth inhibition,[15]; at 11.0 µM,-4%
same,growth inhibition,[15]; at 33.0 µM,-14%
same,growth inhibition,[15]; [17],-68%
same,growth inhibition,[15]; at 50.0 µM,-28.7%
same,growth inhibition,[15]; at 100.0 µM,-10%
same,growth inhibition,[1]; at 1.2 µM,13%
same,growth inhibition,[1]; at 3.7 µM,20%
same,growth inhibition,[1]; at 11.0 µM,45%
same,growth inhibition,[1]; at 33.0 µM,53%
same,growth inhibition,[1]; at 100.0 µM,48%
same,growth inhibition,[2]; at 1.2 µM,-7%
same,growth inhibition,[2]; at 3.7 µM,-4%
same,growth inhibition,[2]; at 11.0 µM,14%
same,growth inhibition,[2]; at 33.0 µM,17%
same,growth inhibition,[2]; at 100.0 µM,51%
same,growth inhibition,[3]; at 1.2 µM,8%
same,growth inhibition,[3]; at 3.7 µM,5%
same,growth inhibition,[3]; at 11.0 µM,44%
same,growth inhibition,[3]; at 33.0 µM,56%
same,growth inhibition,[3]; at 100.0 µM,84% (active)
same,growth inhibition,[4]; [16],-104%
same,growth inhibition,[4]; [17],-38%
same,growth inhibition,[4]; at 50.0 µM,44.7%
CC1CCN(CCC(=O)c2ccc([N+](=O)[O-])cc2)CC1,growth inhibition,[5]; at 1.2 µM,9%
same,growth inhibition,[5]; at 3.7 µM,1%
same,growth inhibition,[5]; at 11.0 µM,8%
same,growth inhibition,[5]; at 33.0 µM,34%
same,growth inhibition,[5]; at 100.0 µM,40%
same,growth inhibition,[6]; at 1.2 µM,-1%
same,growth inhibition,[6]; at 3.7 µM,-1%
same,growth inhibition,[6]; at 11.0 µM,1%
same,growth inhibition,[6]; at 33.0 µM,0%
same,growth inhibition,[6]; at 100.0 µM,7%
same,growth inhibition,[7]; at 1.2 µM,1%
same,growth inhibition,[7]; at 3.7 µM,1%
same,growth inhibition,[7]; at 11.0 µM,3%
same,growth inhibition,[7]; at 33.0 µM,15%
same,growth inhibition,[7]; at 100.0 µM,19%
same,growth inhibition,[8]; at 1.2 µM,-4%
same,growth inhibition,[8]; at 3.7 µM,3%
same,growth inhibition,[8]; at 11.0 µM,6%
same,growth inhibition,[8]; at 33.0 µM,21%
same,growth inhibition,[8]; at 100.0 µM,38%
same,growth inhibition,[9]; at 1.2 µM,9%
same,growth inhibition,[9]; at 3.7 µM,13%
same,growth inhibition,[9]; [16],6%
same,growth inhibition,[9]; at 11.0 µM,15%
same,growth inhibition,[9]; at 33.0 µM,37%
same,growth inhibition,[9]; [17],31%
same,growth inhibition,[9]; at 50.0 µM,63.5%
same,growth inhibition,[9]; at 100.0 µM,48%
same,growth inhibition,[10]; at 1.2 µM,-1%
same,growth inhibition,[10]; at 3.7 µM,2%
same,growth inhibition,[10]; [16],4%
same,growth inhibition,[10]; at 11.0 µM,1%
same,growth inhibition,[10]; at 33.0 µM,0%
same,growth inhibition,[10]; [17],69%
same,growth inhibition,[10]; at 50.0 µM,14.5%
same,growth inhibition,[10]; at 100.0 µM,14%
same,growth inhibition,[11]; at 1.2 µM,14%
same,growth inhibition,[11]; at 3.7 µM,25%
same,growth inhibition,[11]; at 11.0 µM,34%
same,growth inhibition,[11]; at 33.0 µM,36%
same,growth inhibition,[11]; at 100.0 µM,45%
same,growth inhibition,[12]; [16],7%
same,growth inhibition,[12]; [17],68%
same,growth inhibition,[12]; at 50.0 µM,68.5%
same,growth inhibition,[13]; at 1.2 µM,2%
same,growth inhibition,[13]; at 3.7 µM,5%
same,growth inhibition,[13]; at 11.0 µM,15%
same,growth inhibition,[13]; at 33.0 µM,30%
same,growth inhibition,[13]; at 100.0 µM,40%
same,growth inhibition,[14]; [16],8%
same,growth inhibition,[14]; [17],34%
same,growth inhibition,[14]; at 50.0 µM,31.2%
same,growth inhibition,[15]; at 1.2 µM,-2%
same,growth inhibition,[15]; at 3.7 µM,2%
same,growth inhibition,[15]; [16],7%
same,growth inhibition,[15]; at 11.0 µM,6%
same,growth inhibition,[15]; at 33.0 µM,18%
same,growth inhibition,[15]; [17],65%
same,growth inhibition,[15]; at 50.0 µM,89.6% (active)
same,growth inhibition,[15]; at 100.0 µM,31%
same,growth inhibition,[1]; at 1.2 µM,-6%
same,growth inhibition,[1]; at 3.7 µM,-2%
same,growth inhibition,[1]; at 11.0 µM,3%
same,growth inhibition,[1]; at 33.0 µM,1%
same,growth inhibition,[1]; at 100.0 µM,16%
same,growth inhibition,[2]; at 1.2 µM,1%
same,growth inhibition,[2]; at 3.7 µM,7%
same,growth inhibition,[2]; at 11.0 µM,9%
same,growth inhibition,[2]; at 33.0 µM,30%
same,growth inhibition,[2]; at 100.0 µM,39%
same,growth inhibition,[3]; at 1.2 µM,2%
same,growth inhibition,[3]; at 3.7 µM,16%
same,growth inhibition,[3]; at 11.0 µM,25%
same,growth inhibition,[3]; at 33.0 µM,46%
same,growth inhibition,[3]; at 100.0 µM,54%
same,growth inhibition,[4]; [16],7%
same,growth inhibition,[4]; [17],62%
same,growth inhibition,[4]; at 50.0 µM,40.4%
